Laboratory results published in PubChem BioAssay (NCATS).
Records with an inconclusive call do not appear. Calls of active or inactive are those of the source. The call rests on the fitted dose curve; in most records, active means well fitted curve in the direction sought with a large enough effect; inconclusive means small, poorly fitted or top-dose-only effect, or another doubt; inactive means no such curve, though single readings can be large; an effect the other way counts as inactive or inconclusive.

Columns and labels:
[1] = P-glycoprotein substrates identified in KB-8-5-11 adenocarcinoma cell line, qHTS therapeutic library screen (AID 1346987); further: nearly all actives have a fitted effect of over 65% in size; further: potency means the concentration at half of the fitted maximal effect
How it was run: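 Human cervical adenocarcinoma KB-8-5-11 cells, selected in colchicine to over-express P-gp and assayed without it, were exposed for 72 h to titrated compounds. An ATP-based luminescent viability signal gave AC50.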

[2] = qHTS of pediatric cancer cell lines to identify multiple opportunities for drug repurposing: Primary screen for BT-37 cells (AID 1347094); further: potency means the concentration at half of the fitted maximal effect
How it was run: (§1)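 ATP-based luminescence (CellTiter-Glo) quantifies viability after a 48-hour exposure. Compounds are dosed across 8 or 11 final concentrations; DMSO and 2.3 µM bortezomib serve as controls.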

[3] = qHTS of pediatric cancer cell lines to identify multiple opportunities for drug repurposing: Primary screen for SK-N-SH cells (AID 1347098); further: nearly all actives have a fitted effect of over 65% in size; further: potency means the concentration at half of the fitted maximal effect
How it was run: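 Cells (500-1,000/well) rested 5 h, then received compounds for 48 h; metabolically active cells were measured by CellTiter-Glo luminescence. Final concentrations spanned up to 46 µM (MIPE, 11-point) or 0.59 nM-46 µM (NPC, 8-point) in primary screens, 11-point in follow-ups.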

[4] = NS1 protein of Zika virus - qHTS assay to identify small molecule inhibitors in human HEK 293 cells (AID 1347053); further: series mostly up to about 46 µM; nearly all actives have a fitted effect of over 55% in size
How it was run: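 Read-out is a two-antibody TR-FRET for ZIKV NS1, normalized between uninfected cells and infected cells. Compound added 1 h before MR766 infection at MOI 0.5; human HEK 293 cells incubated 24 h, 37 C.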

[5] = qHTS of pediatric cancer cell lines to identify multiple opportunities for drug repurposing: Primary screen for TC32 cells (AID 1347089); further: nearly all actives have a fitted effect of over 60% in size; further: potency means the concentration at half of the fitted maximal effect
How it was run: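 Luminescent ATP read-out (CellTiter-Glo) of metabolically active TC32 cells after 48 h exposure. Concentration-response curves came from 11-point (MIPE, 0.78 nM–46 µM) or 8-point (NPC, 0.59 nM–46 µM) primary titrations; follow-up used 11 points.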

[6] = qHTS of pediatric cancer cell lines to identify multiple opportunities for drug repurposing: Primary screen for DAOY cells (AID 1347090); further: nearly all actives have a fitted effect of over 55% in size; further: potency means the concentration at half of the fitted maximal effect
How it was run: (§2)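 Viability measured as metabolically active cells via CellTiter-Glo luminescence following 48 hours of compound exposure, 11-point dilutions in confirmatory testing. 500-1,000 cells/well plated 5 hours before dosing; controls were DMSO and 2.3 µM bortezomib.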

[7] = qHTS of pediatric cancer cell lines to identify multiple opportunities for drug repurposing: Primary screen for SJ-GBM2 cells (AID 1347091)
How it was run: as §2

[8] = qHTS of pediatric cancer cell lines to identify multiple opportunities for drug repurposing: Primary screen for A673 cells (AID 1347092); further: nearly all actives have a fitted effect of over 45% in size; further: potency means the concentration at half of the fitted maximal effect
How it was run: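 Cell viability of A673 measured by CellTiter-Glo ATP luminescence after 48 hours compound exposure. Dilution series spanned 0.78 nM to 46 µM (MIPE, 11-point) or 0.59 nM to 46 µM (NPC, 8-point); bortezomib 2.3 uM positive control.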

[9] = qHTS of pediatric cancer cell lines to identify multiple opportunities for drug repurposing: Primary screen for SK-N-MC cells (AID 1347093); further: potency means the concentration at half of the fitted maximal effect
How it was run: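 Metabolically active cells were quantified by ATP-dependent luminescence (CellTiter-Glo, 15 min at room temperature) following 48 h treatment. Cells had been plated at 500-1,000 per well and settled for 5 h beforehand.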

[10] = qHTS of pediatric cancer cell lines to identify multiple opportunities for drug repurposing: Primary screen for NB-EBc1 cells (AID 1347095); further: potency means the concentration at half of the fitted maximal effect
How it was run: as §1

[11] = qHTS of pediatric cancer cell lines to identify multiple opportunities for drug repurposing: Primary screen for U-2 OS cells (AID 1347096); further: nearly all actives have a fitted effect of over 50% in size
How it was run: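 Viability after 48 h compound treatment at 37C, 500-1,000 cells/well, read as ATP luminescence with CellTiter-Glo. Primary screens used 11-point (MIPE, 0.78 nM-46 µM) or 8-point (NPC, 0.59 nM-46 µM) final concentrations; follow-up screens used 11-point dilutions.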

[12] = qHTS of pediatric cancer cell lines to identify multiple opportunities for drug repurposing: Primary screen for Saos-2 cells (AID 1347097); further: nearly all actives have a fitted effect of over 40% in size; further: potency means the concentration at half of the fitted maximal effect
How it was run: as §1

Measured: Potency

CCCCCN=C(N)N/N=C/c1c[nH]c2ccc(OC)cc12
active: [2] 24.6 µM | [3] 4.33 µM
inactive: [1]

c1ccc(-c2nc[nH]c2-c2ccccc2)cc1
inactive: [4] | [5] | [6] | [7] | [8] | [9] | [2] | [10] | [11] | [3]

Cl/C(=C\n1cncn1)c1ccc(Cl)cc1Cl
inactive: [4] | [5] | [6] | [7] | [8] | [9] | [2] | [10] | [11] | [3]

CCCCCCCCCCCCCCC[C@H](O)[C@@H](N)CO
inactive: [4] | [5] | [6] | [7] | [8] | [9] | [2] | [10] | [11] | [12]

C#C[C@]1(OC(C)=O)CC[C@H]2[C@@H]3CCC4=C/C(=N/O)CC[C@@H]4[C@H]3CC[C@@]21CC
inactive: [11]
active: [1] 6.51 µM

Cn1c(=O)c2[nH]c(Br)nc2n(C)c1=O
inactive: [1] | [5] | [6] | [7] | [2] | [10] | [11] | [3]

CN1CCN(C2=Nc3cc(F)ccc3Cc3ccccc32)CC1
inactive: [5] | [6] | [7] | [8] | [10]

O=C(NC1CCN(CCc2c[nH]c3ccccc23)CC1)c1ccccc1
inactive: [4] | [5] | [6] | [7] | [9] | [2] | [10] | [11]

CCO[C@@H]1O[C@H](C(COCc2ccccc2)OCc2ccccc2)[C@H](OCc2ccccc2)[C@H]1O (stereo partly drawn)
inactive: [4] | [5] | [10] | [11]
active: [12] 26.6 µM

CC(C)=CCOc1ccc(/C=C/C(=O)c2ccc(OCC=C(C)C)cc2OCC(=O)O)cc1
inactive: [4] | [5] | [2] | [11]
active: [9] 21.1 µM

C[C@]12CCC(=O)C=C1C=C[C@@H]1[C@@H]2CC[C@@]2(C)[C@H]1CC[C@@]21CCC(=O)O1
inactive: [5] | [7] | [2] | [10] | [11] | [3]

CNCCCCOc1ccccc1Cc1ccccc1
inactive: [4] | [5] | [6] | [10] | [11]
active: [3] 24.4 µM

CCc1oc2ccccc2c1C(=O)c1cc(I)c(O)c(I)c1
inactive: [4] | [5] | [8] | [2] | [11] | [3]

CC(=O)O[C@]1(C(C)=O)CC[C@H]2[C@@H]3C=C(C)C4=CC(=O)CC[C@]4(C)[C@H]3CC[C@@]21C
inactive: [5] | [6] | [7] | [8] | [9] | [2] | [10] | [11] | [12] | [3]

CCCCNc1ccc(C(=O)OCCOCCOCCOCCOCCOCCOCCOCCOCCOC)cc1
inactive: [4] | [5] | [6] | [7] | [9] | [10] | [12] | [3]

O=C(Nc1ccccc1)OCC(CN1CCCCC1)OC(=O)Nc1ccccc1 (stereo not drawn)
inactive: [4] | [5] | [6] | [9] | [10] | [11]

CO[C@H]1C=CO[C@@]2(C)Oc3c(C)c(O)c4c(O)c(c(/C=N/N5CCN(C)CC5)c(O)c4c3C2=O)NC(=O)/C(C)=C\C=C[C@H](C)[C@H](O)[C@@H](C)[C@@H](O)[C@@H](C)[C@H](OC(C)=O)[C@@H]1C
inactive: [5] | [6] | [7] | [8] | [2] | [10]

O[C@@H](c1cc(C(F)(F)F)nc2c(C(F)(F)F)cccc12)[C@H]1CCCCN1
active: [12] 21.1 µM | [3] 30.7 µM

O=c1[nH]c(=O)n([C@H]2C[C@H](O)[C@@H](CO)O2)cc1F
active: [5] 0.264 µM | [8] 0.841 µM | [10] 2.37 µM
inactive: [11] | [3]

Oc1ccc(Cl)cc1Cc1cc(Cl)ccc1O
active: [6] 21.1 µM | [2] 19.5 µM | [12] 8.41 µM | [3] 17.2 µM
inactive: [4]

CCN(CC)CCOc1ccc2c(c1)C(=O)c1cc(OCCN(CC)CC)ccc1-2
inactive: [6] | [11] | [12]
active: [3] 34.4 µM

COc1cc(N)c(Cl)cc1C(=O)NC1CCN(Cc2ccccc2)CC1
inactive: [4] | [5] | [6] | [7] | [9] | [2] | [10] | [11] | [12]

O=C1C(=O)c2ccccc2C(O)=C1C1CCC(c2ccc(Cl)cc2)CC1 (stereo not drawn)
inactive: [5] | [6] | [7] | [8] | [9] | [2] | [11] | [3]

Cc1ccc(O)c([C@H](CCN(C(C)C)C(C)C)c2ccccc2)c1
inactive: [4] | [5] | [6] | [7] | [8] | [2] | [11] | [12]

CCN(CC)CCNc1ccc(CO)c2sc3ccccc3c(=O)c12
active: [9] 21.1 µM | [2] 17.4 µM | [10] 7.5 µM | [3] 17.2 µM

CCN1CCCC(OC(=O)C(c2ccccc2)c2ccccc2)C1 (stereo not drawn)
inactive: [4] | [5] | [6] | [7] | [9] | [2] | [10] | [11] | [12]

CC(=O)OC[C@H]1O[C@@H](n2ncc(=O)[nH]c2=O)[C@H](OC(C)=O)[C@@H]1OC(C)=O
inactive: [11] | [3]
active: [9] 0.335 µM | [10] 23.7 µM | [12] 4.22 µM

O=C1[C@H](CC[C@H](O)c2ccc(F)cc2)[C@@H](c2ccc(O)cc2)N1c1ccc(F)cc1
inactive: [4] | [5] | [6] | [8] | [2] | [10] | [11] | [12] | [3]

CCCCc1cc2ccccc2c(OCCN(C)C)n1
inactive: [4] | [5] | [6] | [7] | [10] | [11]
